According to PubChem BioAssay (NCATS):
A number with no mark means an inactive call. Inconclusive results are not listed. Where a call stands in place of a potency, no number is given. The source made the active and inactive calls. Calls follow the shape of the dose curve; as a rule, active = well fitted curve in the direction sought with a large enough effect; inconclusive = small, poorly fitted or top-dose-only effect, or another doubt; inactive = no such curve, though single readings can be large; an effect the other way counts as inactive or inconclusive.

Legend:
[1] = target: Glutathione peroxidase 1 (Homo sapiens) (UniProt P07203); assay: Primary qHTS Assay for Inhibitors of Recombinant Selenoprotein Glutathione Peroxidase 1 (GPX1) (AID 1845191); also: nearly all actives have a fitted effect of over 65% in size
How it was run: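 NADPH consumption tracked by fluorescence at 340/450 nm between t=0 and t=15 min, room temperature. Final mix: 10 nM GPX1, 100 nM glutathione reductase, 1 mM GSH, 0.5 mM NADPH, 0.5 mM cumene hydroperoxide, 0.01% BSA; 30 min compound–enzyme preincubation.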

[2] = target: Phospholipid hydroperoxide glutathione peroxidase GPX4 (Homo sapiens) (UniProt P36969); assay: Primary qHTS Assay for Inhibitors of Recombinant Selenoprotein Glutathione Peroxidase 4 (GPX4) (AID 1845192); also: nearly all actives have a fitted effect of over 65% in size; as to activity change, negative = inhibition: series mostly up to about 50 µM
How it was run: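 NADPH consumption followed by fluorescence at 340/450 nm, t=0 and after 15 min at room temperature. Reaction started with cumene hydroperoxide (0.5 mM final) after 30 min compound–GPX4 preincubation; final 200 nM GPX4, 100 nM GR, 1 mM GSH, 0.5 mM NADPH.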

[3] = target: Luciferin 4-monooxygenase (Photinus pyralis) (UniProt P08659); assay: Primary firefly luciferase (FLuc) qHTS assay for identification of artifact compounds. (AID 1845220); details: outcome: dose series up to 54.1 µM unless noted; also: nearly all actives have a fitted effect of over 60% in size; as to activity change, negative = inhibition: series mostly up to about 54 µM
How it was run: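 Cell-free, 1536-well qHTS. Buffer pH 7.6 with 0.01% Tween-20 and 0.05% BSA; 10 uM D-luciferin, 10 uM ATP; 10 nM P. pyralis luciferase; luminescence after 5 min.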

[4] = Primary fluorescence-based thiol-reactive (MSTI) qHTS assay for identification of artifact compounds. (AID 1845221); also: nearly all actives have a fitted effect of over 65% in size; also: potency is read from the fitted curve at half-maximal effect;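 as to activity change, negative = thiol reactive: series mostly up to about 54 µM; thiol-reactive compounds lower the probe fluorescence signal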
How it was run: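 Compounds were incubated 1 h at room temperature in the dark with the MSTI probe (4 uM) in PBS pH 7.4, 2% DMSO. Signals were normalized between Acetyl-MSTI and MSTI.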

[5] = tested on: Nanoluciferase (engineered Oplophorus gracilirostris luciferase); assay: Primary Nanoluciferase (NLuc) qHTS assay for identification of artifact compounds. (AID 1845222); also: series mostly up to about 54 µM
How it was run: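 Compounds are pinned into diluted (1:55) conditioned medium of NLuc-expressing S16 cells and held 15 min at room temperature protected from light. Nano-Glo substrate follows, and luminescence is read 5 min later.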

[6] = Primary redox qHTS assay for identification of artifact compounds. (AID 1845223)
How it was run: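 Redox-cycling detection via DTT (250 uM final) oxidation coupled to Amplex Red (25 uM)/HRP (250 mU/mL) in HBSS. 15 min preincubation plus 30 min after DTT, room temperature. Ex/Em 525/598 nm; 4-parameter Hill fit against DMSO and 10 uM DA3003.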

Phospholipid hydroperoxide glutathione peroxidase GPX4 (Homo sapiens), sequence (P36969 whole entry, looked up): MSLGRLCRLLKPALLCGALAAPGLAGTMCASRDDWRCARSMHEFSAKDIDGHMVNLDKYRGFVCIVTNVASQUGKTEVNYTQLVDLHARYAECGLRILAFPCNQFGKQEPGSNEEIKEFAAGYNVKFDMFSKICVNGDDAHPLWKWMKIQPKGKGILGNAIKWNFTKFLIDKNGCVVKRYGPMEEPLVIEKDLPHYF
Glutathione peroxidase 1 (Homo sapiens), sequence (P07203 whole entry, looked up): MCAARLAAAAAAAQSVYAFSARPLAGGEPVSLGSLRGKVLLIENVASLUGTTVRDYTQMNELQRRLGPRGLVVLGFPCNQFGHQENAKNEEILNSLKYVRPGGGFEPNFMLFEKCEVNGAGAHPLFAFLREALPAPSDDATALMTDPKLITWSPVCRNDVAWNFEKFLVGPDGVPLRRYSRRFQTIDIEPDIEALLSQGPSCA

With `NC(CSCC(=O)O)C(=O)O` (configuration not stated) the Potency [1] was “inactive” and the Potency [2] was “inactive”.
For `O=C1NS(=O)(=O)c2ccccc21`, the Potency [1] was “inactive” and the Potency [2] was “inactive”.
In the case of `CCC(=O)c1ccc(O)cc1`, the Potency [1] is reported as “inactive” and the Potency [2] is reported as “inactive”.
With `CC1(C)[C@@H]2CC[C@@]1(C)C(=O)C2` the Potency [1] was “inactive” and the Potency [2] was “inactive”.
For `OCC(CO)N[C@H]1C[C@](O)(CO)[C@@H](O)[C@H](O)[C@H]1O`, the Potency [1] was “inactive” and the Potency [2] was “inactive”.
With `CC(=O)CCC(=O)O` the Potency [1] was “inactive” and the Potency [2] was “inactive”.
With `O=C1O[C@H](CO)[C@@H](O)[C@H](O)[C@H]1O` the Potency [1] was “inactive” and the Potency [2] was “inactive”.
With `NC(=O)NC(=O)Cc1ccccc1` the Potency [1] was “inactive” and the Potency [2] was “inactive”.
In the case of `C[C@H]1O[C@H](O[C@H]2[C@H](O)[C@@H](O)[C@@H](O[C@H]3[C@H](O)[C@@H](O)[C@H](O)O[C@@H]3CO)O[C@@H]2CO)[C@H](O)[C@@H](O)[C@@H]1N[C@H]1C=C(CO)[C@@H](O)[C@H](O)[C@H]1O`, the Potency [1] is reported as “inactive” and the Potency [2] is reported as “inactive”.
With `O=C(O)CC(O)C(=O)O` (configuration not stated) the Potency [1] was “inactive” and the Potency [2] was “inactive”.
With `CN(C)CCCN1c2ccccc2CCc2ccccc21` the Potency [1] was “inactive” and the Potency [2] was “inactive”.
In the case of `NCCNCCNCCNCCN`, the outcome [1] is reported as “inactive [at 9.52 µM]” and the outcome [2] is reported as “inactive [at 9.73 µM]”.
With `C/C(=C(\CCOP(=O)(O)O)SC(=O)c1ccccc1)N(C=O)Cc1cnc(C)nc1N` the outcome [1] was “inactive [at 4.49 µM]” and the outcome [2] was “inactive [at 4.52 µM]”.
With `CN1CCCCC1CCN1c2ccccc2Sc2ccc(S(C)=O)cc21` (configuration not stated) the Potency [1] was “inactive” and the Potency [2] was “inactive”.
In the case of `NS(=O)(=O)c1cc2c(cc1Cl)NC(CSCc1ccccc1)=NS2(=O)=O`, the Potency [1] is reported as “inactive” and the Potency [2] is reported as “inactive”.
With `Oc1cn2c(n1)Nc1ccc(Cl)c(Cl)c1C2` the Potency [1] was “inactive” and the Potency [2] was “inactive”.
For `O=C(O)COc1nn(Cc2ccccc2)c2ccccc12`, the Potency [1] was “inactive” and the Potency [2] was “inactive”.
With `CCn1cc(C(=O)O)c(=O)c2cnc(N3CCNCC3)nc21` the Potency [1] was “inactive” and the Potency [2] was “inactive”.
For `OCc1cc(C(O)CNCCCCCCOCCCCc2ccccc2)ccc1O` (configuration not stated), the Potency [1] was “inactive” and the Potency [2] was “inactive”.
In the case of `N[C@H]1C(O)O[C@H](CO)[C@@H](O)[C@@H]1O` (some centres not stated), the Potency [1] is reported as “inactive” and the Potency [2] is reported as “inactive”.
With `Cc1ncc(COP(=O)(O)O)c(C=O)c1O` the Potency [1] was “inactive” and the Potency [2] was “inactive”.
With `Nc1ccc(S(=O)(=O)Nc2ccc(Cl)nn2)cc1` the Potency [1] was “inactive” and the Potency [2] was “inactive”.
With `CC(COc1ccccc1)NC(C)C(O)c1ccc(O)cc1` (configuration not stated) the Potency [1] was “inactive” and the Potency [2] was “inactive”.
For `CN1[C@@H]2CC[C@H]1CC(OC(=O)C(O)c1ccccc1)C2` (some centres not stated), the Potency [1] was “inactive” and the Potency [2] was “inactive”.
In the case of `O=c1cc(CO)occ1O`, the Potency [1] is reported as “inactive” and the Potency [2] is reported as “inactive”.
With `N[C@@H](CSSC[C@H](N)C(=O)O)C(=O)O` the activity, negative = inhibition [1] was -7.33% [at 0.4 µM] and the activity change, negative = inhibition [2] was -7.83% [at 0.409 µM].
In the case of `O=c1cc[nH]c(=O)[nH]1`, the Potency [1] is reported as “inactive” and the Potency [2] is reported as “inactive”.
For `CCOC(=O)c1ccc(O)cc1`, the Potency [1] was “inactive” and the Potency [2] was “inactive”.
For `O=C(Oc1ccccc1C(=O)O)c1ccccc1O`, the Potency [1] was “inactive” and the Potency [2] was “inactive”.
With `CCCCC(CC)COC(=O)c1ccccc1O` (configuration not stated) the Potency [1] was “inactive” and the Potency [2] was “inactive”.
For `O=C(O)c1ccccn1`, the Potency [1] was “inactive” and the Potency [2] was “inactive”.
With `Cc1cc2c(cc1S(N)(=O)=O)S(=O)(=O)CCC2` the Potency [1] was “inactive” and the Potency [2] was “inactive”.
For `C[C@]12CC[C@@H]3c4ccc(O)cc4CC[C@H]3[C@@H]1CC[C@@H]2OC(=O)CCC1CCCC1`, the Potency [1] was “inactive”, the Potency [2] was “inactive” and the outcome [3] was “inactive”. The Potency [4] was “inactive”, the outcome [5] was “inactive” and the outcome [6] was “inactive”.
In the case of `COc1cc(C)c(Cc2cnc(N)nc2N)cc1OC`, the Potency [2] is reported as “inactive”.
With `O=C1Nc2ccc(Cl)cc2[C@@](C#CC2CC2)(C(F)(F)F)O1` the Potency [1] was “inactive”, the Potency [2] was “inactive” and the outcome [3] was “inactive”. For the same compound, the Potency [4] was “inactive”, the outcome [5] was “inactive” and the outcome [6] was “inactive”.
For `CC(=O)NC(Cc1ccccc1)C(=O)O` (configuration not stated), the Potency [1] was “inactive”, the Potency [2] was “inactive” and the outcome [3] was “inactive [at 86.2 µM]”. The Potency [4] was 11.2 µM (active), the outcome [5] was “inactive” and the outcome [6] was “inactive”.
With `Nc1ccc(S(=O)(=O)Nc2nccs2)cc1` the Potency [1] was “inactive”, the Potency [2] was “inactive” and the outcome [3] was “inactive”. The Potency [4] was “inactive”, the outcome [5] was “inactive” and the outcome [6] was “inactive”.
With `C[C@@H]1CN(c2c(F)c(F)c3c(=O)c(C(=O)O)cn(C4CC4)c3c2F)C[C@H](C)N1` the Potency [1] was “inactive”, the Potency [2] was “inactive” and the activity change, negative = inhibition [3] was 2.25% [at 11.6 µM]. The activity change, negative = thiol reactive [4] was -0.316% [at 11.5 µM], the activity, negative = inhibition [5] was 4.03% [at 11.6 µM] and the redox activity (% of DA3003) [6] was -2.75% [at 11.5 µM].
In the case of `CCOc1nc2cccc(C(=O)O)c2n1Cc1ccc(-c2ccccc2-c2nn[nH]n2)cc1`, the Potency [1] is reported as “inactive”, the Potency [2] is reported as “inactive” and the outcome [3] is reported as “inactive”. For the same compound, the Potency [4] was “inactive” and the outcome [6] was “inactive”.
With `CCCCOc1cc(C(=O)OCCN(CC)CC)ccc1N` the Potency [1] was “inactive”, the Potency [2] was “inactive” and the outcome [3] was “inactive”. For the same compound, the Potency [4] was “inactive”, the outcome [5] was “inactive” and the outcome [6] was “inactive”.
With `COc1ccc2cc1Oc1ccc(cc1)C[C@H]1c3c(cc4c(c3Oc3cc5c(cc3OC)CCN(C)[C@@H]5C2)OCO4)CCN1C` the Potency [1] was “inactive”, the Potency [2] was “inactive” and the outcome [3] was “inactive”. The Potency [4] was “inactive”, the outcome [5] was “inactive” and the outcome [6] was “inactive”.
For `Cc1ccc(C(C)C)cc2c(C)ccc1-2`, the Potency [2] was “inactive”.
In the case of `O=c1[nH]cnc2c1ncn2[C@@H]1O[C@H](CO)[C@@H](O)[C@H]1O`, the Potency [1] is reported as “inactive”, the Potency [2] is reported as “inactive” and the outcome [3] is reported as “inactive”. The Potency [4] was “inactive”, the outcome [5] was “inactive” and the outcome [6] was “inactive”.
In the case of `CCOC(=O)[C@H](CCc1ccccc1)N[C@@H](C)C(=O)N1C(=O)N(C)C[C@H]1C(=O)O`, the Potency [1] is reported as “inactive”, the Potency [2] is reported as “inactive” and the outcome [3] is reported as “inactive”. The Potency [4] was “inactive”, the outcome [5] was “inactive” and the outcome [6] was “inactive”.
With `O=C(CCCN1CCN(c2ccccn2)CC1)c1ccc(F)cc1` the Potency [1] was “inactive”, the Potency [2] was “inactive” and the outcome [3] was “inactive”. The Potency [4] was “inactive”, the outcome [5] was “inactive” and the outcome [6] was “inactive”.
With `CCOc1ccc2ccccc2c1C(=O)N[C@@H]1C(=O)N2[C@@H]1SC(C)(C)[C@@H]2C(=O)O` the Potency [1] was “inactive”, the Potency [2] was “inactive” and the outcome [3] was “inactive”. The Potency [4] was “inactive” and the outcome [5] was “inactive”.
With `COc1ccc2c(c1)C(=O)N(CCc1ccc(S(=O)(=O)NC(=O)NC3CCCCC3)cc1)C(=O)C2(C)C` the Potency [1] was “inactive”, the Potency [2] was “inactive” and the outcome [3] was “inactive”. The Potency [4] was “inactive”, the outcome [5] was “inactive” and the outcome [6] was “inactive”.
